Compound activity as filed in PubChem.
Shown are actives, neighbours in structure and some others; about 3.8% of the full set was active somewhere.
A549 tox: kills or reduces viability of A549 cells in Nrf2 counter-screen; A549 ARE-Fluc cells, CellTiter-Fluor viability, 18-24 h; Potency, µM (series often up to 46 µM), inactives show at the top dose activity change, negative = cytotoxicity, usual class: inhibitors; 390,000 compounds, 0.16% hits; AID 504648; further: on the % scale 0 is the no-effect control and ±100 the full control effect
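Cytotoxicity counterscreen: CellTiter-Fluor fluorescence was measured in A549 ARE_Fluc cells after 18-24 h of compound exposure in a concentration series. The subsequent BugLite luminescent read reports ARE-luciferase activity.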
ATXN2 expr inh: ATXN2 expression inhibition. AID 1745845. 360,000 compounds, 0.72% hits. HEK-293 ATXN2-luciferase reporter, luminescence, 24 h. Potency, µM (doses to about 57 µM), for inactives: at the highest dose activity change, negative = inhibition, hits mostly inhibitors; further: on the % scale 0 is the no-effect control and ±100 the full control effect; nearly all actives have a fitted effect of over 55% in size
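ATXN2-luciferase reporter cells (luciferase flanked by upstream and downstream ATXN2 gene portions) were treated 24 h at 37 °C with compounds at up to 57 uM. SteadyGlo luminescence gave expression; GF-AFC fluorescence gave viability.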
TGFb SMAD3 inh: TGF-b pathway inhibition | HepG2 CAGA-GFP TGF-b/SMAD3 reporter, GFP fluorescence, 18 h; TGF-beta stimulated, 500 pg/mL final | Potency, µM (series often up to 46.1 µM), without a hit: at the top dose activity, negative = inhibition, hits mostly inhibitors | 410,000 compounds, 1.2% hits; further: on the % scale 0 is the no-effect control and ±100 the full control effect; nearly all actives have a fitted effect of over 65% in size
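HEPG2 CAGA-GFP reporter cells (1000/well, DMEM with 1% FBS) received compounds, then recombinant TGF-beta at 500 pg/mL final for 18 hours at 37 degrees C. Per-cell GFP summed per well was normalised to unstimulated and stimulated DMSO controls before curve fitting.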
S2 tox: reduces viability in counter-screen for ATXN expression inhibitors; S2 cells (HEK-293 line with an ATXN2-luciferase reporter) viability, CellTiter-Fluor protease fluorescence, 24 h; AID 651635; 400,000 compounds, 0.49% hits; Potency, µM (doses to about 56.7 µM), hits mostly cytotoxic; further: nearly all actives have a fitted effect of over 40% in size
HepG2 tox: HepG2 cytotoxicity, counter-screen for TGF-b inhibitors | Potency, µM (titrated, usually from 46.1 µM), for inactives: top-dose activity change, negative = cytotoxicity, usual class: cytotoxic | HepG2 CAGA-GFP viability, ATP luminescence, 18 h | 410,000 compounds, 0.76% hits
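CellTiter-Glo luminescence gave cytotoxicity after 18 hours at 37 degrees C. The cells were HepG2 CAGA-GFP in 1% FBS DMEM, stimulated with 500 pg/mL TGF-beta after compound addition. %Activity was normalised to no-cell wells (complete cell-killing) and DMSO (no toxicity), and curves were fitted and classified.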
Nrf2 block: inhibitors of Nrf2 signaling; A549 ARE-Fluc reporter, luciferase luminescence, 18-24 h; Potency, µM (doses to about 46 µM), for the others: at the top dose activity change, negative = inhibition, usual class: inhibitors; 360,000 compounds, 2.1% hits; AID 504444; further: on the % scale 0 is the no-effect control and ±100 the full control effect; nearly all actives have a fitted effect of over 60% in size
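Cells were seeded and rested 2 h, then exposed to compounds for 18-24 h. CellTiter-Fluor was read first as a viability measure. BugLite was added 15 min before the final luminescent read of ARE-luciferase activity in A549 cells.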
Numbers without * were called inactive; i = inactive; ? = inconclusive; . = not tested or not shown; [ ] = dose if it differs, or a comment. The call rests on the fitted dose curve; in most records, active means well fitted curve in the direction sought with a large enough effect; inconclusive means small, poorly fitted or top-dose-only effect, or another doubt; inactive means no such curve, though single readings can be large; an effect the other way counts as inactive or inconclusive. Potency means the concentration at half of the fitted maximal effect.

SMILES	A549 tox	ATXN2 expr inh	TGFb SMAD3 inh	S2 tox	HepG2 tox	Nrf2 block
COC(=O)[C@@H]1CCCN1C(=O)c1c(OC)cc(=O)n2c1CCN(Cc1ccc3nsnc3c1)CC2	.	.	.	i	.	.
CC(C)Oc1ccc(F)cc1-c1cc(C(=O)NCc2ccc(F)cc2)[nH]n1	.	0%	?	i	-22%	.
C=C(C)c1ccccc1	-6%	-2%	0%	i	8%	9%
Cc1ccc(C(=O)NCC2CCCN2S(=O)(=O)c2ccc(C)cc2)cc1 (stereo not drawn)	-4%	3%	-19%	i	-11%	8%
O=C(CNC(=O)C1COc2ccccc2O1)N/N=C\c1ccccc1Cl (stereo not drawn)	5%	-8%	-13%	i	-15%	-2%
COc1cc(C=C2C(=O)C=CC2=O)ccc1O	.	13µM*	.	.	.	.
O=C(CN1CCCCC1)NNc1nc(-c2ccccc2)c2cc(Br)ccc2n1	1%	-7%	18%	i	-2%	3%
CCn1nnc2cc(C(=O)Nc3cccc(C)c3C)ccc21	-15%	-2%	2%	i	-23%	-40%
COc1cc(-c2nc(-c3ccc(NC(=O)c4ccc5c(c4)OCO5)cc3)no2)cc(OC)c1OC	?	?	?	32µM*	-57%	?
COCCNC(=O)c1cc2cc(Cl)cc(Cl)c2oc1=O	-1%	-1%	0%	i	5%	1%
Cc1ccc(S(=O)(=O)N2CCCc3cc(NS(=O)(=O)c4ccccc4)ccc32)cc1	-6%	0%	16µM*	.	1%	.
CC(C)(CN1CCNCC1)NS(=O)(=O)c1ccc(Cl)cc1	-4%	?	?	i	25µM*	9%
O=C(COc1ccc(C(=O)c2ccc(F)cc2)cc1)Nc1cccc(S(=O)(=O)N2CCOCC2)c1	-13%	0%	?	?	5%	23µM*
S=C(NCc1ccc(Cl)cc1)Nc1ccncc1	-5%	-38%	-9%	i	-24%	13µM*
C[C@H](CO)N1C[C@H](C)[C@@H](CN(C)Cc2ccc3c(c2)OCO3)Oc2c(NC(=O)C3CCCCC3)cccc2C1=O	-18%	-22%	?	?	-2%	?
CCS(=O)c1ccccc1C(=O)OCC(=O)Nc1cccc(S(=O)(=O)N2CCCCC2)c1 (stereo not drawn)	-12%	-17%	?	i	-15%	21µM*
CCOC(=O)c1sc(NC(=O)c2ccc(C)o2)nc1C	2%	8%	?	i	5µM*	11%
CCC(=C(c1ccc(OC)cc1)c1ccc(OC)cc1)c1cn(CC(O)CN2CCN(C)CC2)c2ccccc12 (stereo not drawn)	-6%	?	?	.	13µM*	2%
CN1CCN(c2ccc(S(=O)(=O)N3CCCCC3)cc2NC(=O)c2ccc3ccccc3c2)CC1	-3%	-3%	35µM*	i	-54%	-10%
COc1ccc(C(=O)NCCn2cc(SCc3cc(C)ccc3C)c3ccccc32)cc1	?	?	?	?	-22%	18µM*
CSc1ccc(Nc2nn(-c3ccc(OC(F)(F)F)cc3)nc2C(C)=O)cc1	-30%	.	1%	.	1%	?
COc1ccc(S(=O)(=O)n2nc(OC(=O)c3ccccc3)cc2N)cc1	-2%	-30%	-2%	i	-10%	-10%
COc1ccc(-n2c(-c3ccccc3)cc3c2CCCC3=O)cc1	4%	-3%	7%	?	-36%	-30%
CCc1ccc(-c2nc(CSCC(=O)N3CCN(c4ccccn4)CC3)c(C)o2)cc1	?	?	?	?	-30%	16µM*
Cc1cc(C)c2oc(-c3cccc(NC(=O)c4ccc(Br)o4)c3)nc2c1	3%	13%	-19%	i	-2%	3%
SMILES	A549 tox	ATXN2 expr inh	TGFb SMAD3 inh	S2 tox	HepG2 tox	Nrf2 block
CCn1cc(Cl)c(C(=O)N2N=C(c3ccc4ccccc4c3)CC2c2ccccc2O)n1 (stereo not drawn)	-24%	18µM*	7.1µM*	?	-45%	?
O=C1CC(/C=C/c2ccc(Cl)cc2)=Nc2ccccc2N1	-17%	-20%	11µM*	?	-41%	?
O=C1c2ccccc2C(=O)N1CC1CCCO1 (stereo not drawn)	4%	0%	11%	i	3.5µM*	.
Cc1ccccc1N=Cc1cccc(O)c1O	2%	-13%	16µM*	?	-56%	18%
COc1cccc(CNC(=O)Cn2ncn3nc(-c4cccs4)cc3c2=O)c1OC	-4%	7%	-25%	i	0%	?
CCOc1ccc(C(=O)Nc2cccc(NC(=O)c3ccc(Cl)cc3Cl)c2)cc1	1%	.	11µM*	.	-64%	-11%
O=C(N/N=C/c1ccc(F)cc1)c1cc(-c2ccccn2)nc2ccccc12	-2%	2%	3%	i	-2%	-10%
COc1ccc(CN(C(=O)Cc2c[nH]c3ccccc23)C(C(=O)NC2CCCCC2)c2ccc(C)o2)cc1 (stereo not drawn)	?	.	?	.	-30%	12µM*
Cc1ccccc1Nc1c(-c2ccccn2)nc2c(C)cccn12	-5%	?	-19%	?	-18%	0%
CC(C)(C)CC(C)(C)N=C1Nc2ccc(Cl)cc2N[C@]12C[C@H]1CCCC(=O)N3CC[C@@H](C2)[C@@H]13	.	.	?	.	8.9µM*	.
Cc1cccc(NC(=O)Cn2nc(-c3ccccc3)c3cnc4ccccc4c32)c1	9%	0%	-4%	i	-48%	-8%
COc1ccc2nc3c(cc2c1)c(NC(=O)c1cccs1)nn3CC(C)C	-4%	-21%	?	i	-64%	.
CCc1c(C)nc2ncnn2c1N1CCC(C(=O)NCc2cccs2)CC1	-1%	-21%[11.3 µM]	-11%	i	-5%	18µM*
CC1CCCCN1c1cc2c(cc1F)c(=O)c(S(=O)(=O)c1ccccc1)cn2Cc1ccccc1 (stereo not drawn)	-23%	.	-16%	.	-7%	?
CCOc1ccc(S(=O)(=O)N2CCCCC2)c2ccccc12	-2%	-10%	0%	i	-76%	?
CCCCn1c(SCc2nnc(-c3ccccc3)o2)nc2c1c(=O)n(C)c(=O)n2C	-14%	-13%	-23%	i	-3%	10µM*
COc1cc(OC)cc(C(=O)Nc2nc(-c3ccccc3)c(-c3ccccc3)o2)c1	?	?	?	i	-11%	18µM*
